High-throughput results: PubChem, NMMLSC
RGS16-Gao HTS: RGS16-Galphao interaction regulator (human) | binding response (% of control), % at 10 µM | hit rate 0.38% among 220,000 | O15492+P09471 | bead-based flow cytometry RGS16-Galphao binding, fluorescence; actives lie on both sides | AID 1441;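 note: Galphao activated by GDP with aluminum fluoride before binding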
RGS7-Gao: human RGS7-Galphao interaction regulation; P09471; Multiplexed bead flow cytometry, RGS7-Galphao binding; actives lie on both sides; binding response (% of control), % at 10 µM; hit rate 0.35% among 220,000; AID 1439; in the data active = binding response below about 49% or above about 150%; inconclusive = no clear call, values can overlap the other calls; inactive = in between;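 note: fluorescent Galphao held in activated GDP-AlF4 state binding bead-coupled RGS7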
RGS4-Gao reg: human RGS4-Galphao interaction regulation | P09471 | Multiplexed bead flow cytometry, RGS4-Galphao binding; actives lie on both sides | binding response (% of control), % at 10 µM | hit rate 0.33% among 220,000; in the data active = binding response below about 49% or above about 150%; inactive = in between;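 note: fluorescent Galphao activated with aluminum fluoride binding bead-coupled RGS4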
GSH fluor: GSH bead compound fluorescence profile | GSH beads flow cytometry, compound fluorescence 488/530 nm; stronger effect = higher value | fluorescence (KMESF) at 10 µM | hit rate 0.25% among 190,000 | AID 1776; in the data active = fluorescence above about 89;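 note: glutathione beads carrying GST-tagged Bcl family fusion proteins plus one bare bead set; values are compound well signal with DMSO vehicle wells as background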
Avidin bead fluor: avidin bead compound fluorescence profile; hit rate 0.38% among 220,000; AID 1775; fluorescence (KMESF) at 10 µM; Avidin beads, compound fluorescence 488/530 nm, flow cytometry; stronger effect = higher value; in the data active = fluorescence above about 47
RGS8-Gao: human RGS8-Galphao interaction regulation. P09471. multiplexed bead flow cytometry, RGS8-Galphao binding; actives lie on both sides. response (percent of control binding), % at 10 µM. hit rate 0.34% among 220,000. AID 1423; in the data active = response below about 60% or above about 140%; inactive = in between;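 note: Galphao activated as the GDP aluminium fluoride complex binding bead-coupled RGS8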
RGS-Gao: regulators of human RGS4-Galphao interaction. hit rate 99% among 1,600. AID 1504. multiplexed bead flow cytometry, RGS–Galpha-o binding. shares compounds with RGS16-Gao HTS. RGS4–Galpha-o binding response, % at 10 µM;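 note: fluorescently labeled Galpha-o bound to GDP with aluminium fluoride binding biotinylated RGS beads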
Target sequence (P09471 whole entry, looked up): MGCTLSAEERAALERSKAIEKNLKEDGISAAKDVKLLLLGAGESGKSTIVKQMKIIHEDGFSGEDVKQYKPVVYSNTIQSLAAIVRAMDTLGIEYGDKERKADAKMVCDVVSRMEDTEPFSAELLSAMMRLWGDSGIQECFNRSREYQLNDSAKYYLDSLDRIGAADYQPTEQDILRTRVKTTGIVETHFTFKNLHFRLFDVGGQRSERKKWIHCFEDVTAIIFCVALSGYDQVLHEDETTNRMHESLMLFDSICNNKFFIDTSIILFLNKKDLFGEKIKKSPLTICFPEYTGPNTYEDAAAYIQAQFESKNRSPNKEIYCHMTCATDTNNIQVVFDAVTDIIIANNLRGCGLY
Target sequence (P49798 whole entry, looked up): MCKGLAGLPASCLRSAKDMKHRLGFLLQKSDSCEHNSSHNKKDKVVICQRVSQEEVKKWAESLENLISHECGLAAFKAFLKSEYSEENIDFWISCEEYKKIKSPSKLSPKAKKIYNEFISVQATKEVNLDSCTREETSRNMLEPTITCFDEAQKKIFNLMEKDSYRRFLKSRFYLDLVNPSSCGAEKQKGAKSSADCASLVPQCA
Biotin-avidin: biotin-avidin bead binding disruption counter-screen; streptavidin beads, fluorescein-biotin binding, flow cytometry; shares compounds with RGS16-Gao HTS; inhibition, % at 10 µM; 1,700 tested, under 10 active;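 active = inhibition above 50%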;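 note: median green fluorescence of gated singlet beads compared with DMSO control wells; 0% = DMSO wells and 100% = complete loss of bead fluorescence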
RGS8-Gao single: confirmation of regulators of human RGS8-Galphao interaction. shares compounds with RGS16-Gao HTS. bead-based flow cytometry RGS8-Galphao binding, fluorescence; actives lie on both sides. binding response (% of control), % at 10 µM. hit rate 3% among 1,700; in the data active = binding response below about 72% or above about 130%; inactive = in between;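 note: Galphao activated as GDP AlF4 complex before binding bead RGS8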
RGS7-Gao single: confirmation of regulators of human RGS7-Galphao interaction; shares compounds with RGS16-Gao HTS; bead-based flow cytometry RGS7-Galphao binding; actives lie on both sides; response (percent of control binding), % at 10 µM; hit rate 7.8% among 1,700; in the data active = response below about 75% or above about 130%; inactive = in between;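 note: fluorescent Galphao activated with GDP and aluminum fluoride binding bead-coupled RGS7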
RGS16-Gao conf: confirmation of regulators of human RGS16-Galphao interaction. shares compounds with RGS16-Gao HTS. bead-based flow cytometry, RGS16-Galphao binding; actives lie on both sides. response (% of control binding), % at 10 µM. hit rate 4% among 1,700; in the data active = response below about 74% or above about 130%; inactive = in between;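 note: Galphao activated as the GDP aluminium fluoride complex binding bead-coupled RGS16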
RGS4-Gao single: RGS4-Galphao interaction regulation, single point confirmation | shares compounds with RGS16-Gao HTS | AID 1840 | RGS4-Galphao binding, multiplexed bead flow cytometry; actives lie on both sides | binding response (% of control), % at 10 µM | hit rate 4% among 1,700; in the data active = binding response below about 74% or above about 130%; inactive = in between
RGS19-Gao single: confirmation of regulators of human RGS19-Galphao interaction | hit rate 5% among 1,700 | bead-based flow cytometry RGS19-Galphao binding; actives lie on both sides | response (percent of control binding), % at 10 µM | shares compounds with RGS16-Gao HTS; in the data active = response below about 50% or above about 160%; inactive = in between;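 note: 100% = no compound control and 0% = blank background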
* marks the source's active call; other numbers are inactive results; u = inconclusive; x = no result given; [ ] = remark or other dose. Sampled rows, rich in hits. Any-hit rate of the full collection: about 1.2%. Unless noted, the rule behind the calls is not given here.

SMILES	RGS16-Gao HTS	RGS7-Gao	RGS4-Gao reg	GSH fluor	Avidin bead fluor	RGS8-Gao	RGS-Gao	Biotin-avidin	RGS8-Gao single	RGS7-Gao single	RGS16-Gao conf	RGS4-Gao single	RGS19-Gao single
Fc1ccc(N/N=C/c2ccncc2)c(F)c1	141	106	104	14	4	117	x	x	x	x	x	x	x
O=C(NCc1ccccc1)c1cc2ccccc2o1	106	110	103	11	13	102	x	x	x	x	x	x	x
CSc1ccccc1NC(=O)C1C2CCC(C2)C1C(=O)O (stereo not drawn)	21*	33*	24*	14	1	40*	x	2	100	100	102	101	115
O=C1CS/C(=N/N=C/c2ccco2)N1Cc1ccc(F)cc1	98	u	99	x	6	100	x	x	x	x	x	x	x
CC(=O)N1CC=C2C(C#N)=C(N)C(C#N)(C#N)C(CCc3ccccc3)C2C1 (stereo not drawn)	x	x	x	43	x	x	x	-2	98	100	101	100	94
O=[N+]([O-])c1ccc2nc(SCc3ccccc3Cl)sc2c1	95	97	93	19	16	99	x	x	x	x	x	x	x
COc1ccc(OC)c(C2=NOC(C(=O)Nc3ccccc3SC)C2)c1 (stereo not drawn)	96	98	91	34	12	95	x	x	x	x	x	x	x
NNC(=O)c1csc(CS(=O)(=O)c2ccc(Cl)cc2)n1	101	u	111	x	12	86	x	0	109	116	111	111	97
OCCN(Cc1ccccc1)Cc1ccc(C(F)(F)F)cc1	102	98	102	25	25	100	x	x	x	x	x	x	x
CCCCn1c(SCC(=O)N2CCC(C)CC2)nc2cc(S(N)(=O)=O)ccc21	107	102	103	8	13	107	x	x	x	x	x	x	x
O=C(Nc1cccc2ncccc12)c1ccc(Br)c([N+](=O)[O-])c1	246	121	120	10	13	150*[activator]	120*	1	104	101	101	104	102
CC(=O)NNc1cc(N2CCOCC2)nc(N2CCOCC2)n1	101	u	104	16	9	101	x	x	x	x	x	x	x
CC(C)CCNC(=O)NC(=O)COC(=O)C1=COCCO1	9.2*	17*	21*	17	2	13*	x	-1	101	100	101	104	98
Cc1nc(N2CCCCC2)c(C#N)c(C)c1[N+](=O)[O-]	133	148	156*[activator]	25	16	105	x	0	102	97	101	96	103
O=C(CNC(=O)c1cccs1)N/N=C/c1c[nH]c2ccccc12	-4.2*	2.4*	2.8*	8	-1	6.0*	x	0	105	100	109	103	94
O=c1[nH]c2cc3c(cc2cc1CN(CC1CCCO1)S(=O)(=O)c1ccc(Cl)cc1)OCCO3 (stereo not drawn)	403	110	110	17	3	147*[activator]	110*	1	100	107	103	106	103
O=C(CSc1nnc(CNC(=O)C23CC4CC(CC(C4)C2)C3)n1-c1ccc(F)cc1)Nc1ccccc1	101	99	103	13	12	101	x	x	x	x	x	x	x
C(=N\Nc1ccc2ccccc2n1)/c1ccc2c(c1)OCCO2	249	111	111	13	10	140*[activator]	111*	0	101	102	101	99	104
